Data taken from PubChem BioAssay AID1159580 (chemical genetic matrix, 2015).
Where “and” joins values, the source holds several entries; their conditions need not be identical. Equal entries are not always repeated. The whole screen tested about 5,500 compounds, of which about 2,000 (36%) were called active. About 18% were inconclusive and are not listed. Cut-off read from the data, not from the text of the source: active = normalized growth mostly below about 0.91 (no sharp cut-off); inconclusive = no clear call, values can overlap the other calls; inactive = mostly above about 0.92. The list shows a part of the results.

Assay: chemical genetic growth profiling, strain panel (AID 1159580);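 note: tested at 20 µM; growth read once vehicle control cultures reached saturation at 30 °C; 1 = growth at the plate median or of vehicle wells; lower values mean less growth of the strain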
Conditions: S. cerevisiae deletion strains, growth OD

Measured: normalized growth

C#C[C@]1(O)CCC2C3CCC4=C(CCC(=O)C4)C3CC[C@@]21C (some centres undefined)
inactive: locus YAL021C, strain ccr4, hits give low values 0.992 | locus YAL026C, strain drs2, hits give low values 0.942 | locus YAL030W, strain snc1, hits give low values 0.987 | locus YBL061C, strain skt5, hits give low values 0.993 | locus YBR009C, strain hhf1, hits give low values 0.941 | locus YBR021W, strain FUR4, hits give low values 0.977 | locus YBR023C, strain chs3, hits give low values 0.986 | locus YBR171W, strain sec66, hits give low values 0.974 | locus YBR229C, strain ROT2, hits give low values 1.01 | locus YBR231C, strain swc5, hits give low values 1 | locus YBR279W, strain paf1, hits give low values 0.982 | locus YCL011C, strain gbp2, hits give low values 0.98 | locus YCL016C, strain dcc1, hits give low values 0.994 | locus YCL029C, strain bik1, hits give low values 1.01 | locus YCL061C, strain MRC1, hits give low values 0.971 | locus YCL069W, strain vba3, hits give low values 0.973 | locus YCR088W, strain abp1, hits give low values 0.986 | locus YDL005C, strain med2, hits give low values 0.982 | locus YDL035C, strain GPR1, hits give low values 0.964 | locus YDL040C, strain nat1, hits give low values 0.989 | locus YDL074C, strain BRE1, hits give low values 1.03 | locus YDL101C, strain DUN1, hits give low values 1 | locus YDL134C, strain PPH21, hits give low values 0.981 | locus YDL185W, strain tfp1, hits give low values 1 | locus YDL192W, strain arf1, hits give low values 1.01 | locus YDR001C, strain nth1, hits give low values 0.983 | locus YDR069C, strain doa4, hits give low values 0.97 | locus YDR101C, strain arx1, hits give low values 0.984 | locus YDR150W, strain NUM1, hits give low values 1.03 | locus YDR159W, strain sac3, hits give low values 0.915 | locus YDR162C, strain NBP2, hits give low values 1.02 | locus YDR195W, strain ref2 1.07 | locus YDR297W, strain sur2, hits give low values 0.985 | locus YDR318W, strain mcm21, hits give low values 0.98 | locus YDR334W, strain swr1, hits give low values 0.996 | locus YDR335W, strain msn5, hits give low values 0.97 | locus YDR388W, hits give low values 1 | locus YDR392W, strain spt3, hits give low values 0.761 | locus YDR502C, strain sam2, hits give low values 0.985 | locus YEL003W, strain gim4, hits give low values 0.971 | locus YEL037C, strain rad23, hits give low values 0.98 | locus YEL061C, strain CIN8 (second series), hits give low values 0.969 | locus YEL061C, strain CIN8, hits give low values 1.02 | locus YER015W, strain faa2, hits give low values 0.994 | locus YER016W, strain bim1, hits give low values 0.976 | locus YER110C, hits give low values 1 | locus YER111C, strain swi4, hits give low values 1 | locus YER155C, strain BEM2 (second series), hits give low values 0.974 | locus YER155C, strain BEM2, hits give low values 1.02 | locus YER167W, strain BCK2, hits give low values 1.01 | locus YFR010W, strain ubp6, hits give low values 0.98 | locus YGL078C, strain dbp3, hits give low values 0.995 | locus YGL086W, strain mad1, hits give low values 0.99 | locus YGL167C, strain pmr1, hits give low values 0.984 | locus YGL173C, strain kem1, hits give low values 0.957 | locus YGL227W, strain vid30, hits give low values 0.98 | locus YGL240W, strain doc1, hits give low values 0.949 | locus YGL248W, strain PDE1, hits give low values 1 | locus YGL253W, strain hxk2, hits give low values 0.962 | locus YGR135W, strain pre9, hits give low values 0.981 | locus YGR252W, strain gcn5, hits give low values 0.893 | locus YHR013C, strain ard1, hits give low values 0.965 | locus YHR027C, strain rpn1, hits give low values 0.984 | locus YHR030C, strain SLT2, hits give low values 1.03 and 0.904 | locus YHR079C, strain IRE1 (second series), hits give low values 0.999 | locus YHR079C, strain IRE1, hits give low values 0.873 | locus YHR094C, strain hxt1, hits give low values 0.997 | locus YHR129C, strain ARP1, hits give low values 1.02 | locus YHR142W, strain chs7, hits give low values 0.921 | locus YHR200W, strain rpn10, hits give low values 1 | locus YIL066C, strain RNR3, hits give low values 1.02 | locus YIL073C, strain SPO22, hits give low values 0.968 | locus YIL125W, strain kgd1, hits give low values 1 | locus YIR030C, strain dcg1, hits give low values 1.02 | locus YJL092W, strain hpr5, hits give low values 0.986 | locus YJL095W, strain BCK1 (second series), hits give low values 0.991 | locus YJL095W, strain BCK1, hits give low values 0.979 and 0.922 | locus YJL115W, strain asf1, hits give low values 0.975 | locus YJL129C, strain trk1, hits give low values 0.884 | locus YJL134W, strain LCB3, hits give low values 1.02 | locus YJL154C, strain vps35, hits give low values 0.97 | locus YJL164C, strain tpk1, hits give low values 0.949 | locus YJL166W, strain qcr8, hits give low values 0.97 | locus YJL168C, strain set2, hits give low values 1 | locus YJL187C, strain SWE1 (second series), hits give low values 1.01 | locus YJL187C, strain SWE1, hits give low values 0.981 | locus YJR043C, strain POL32, hits give low values 1.02 | locus YJR066W, strain TOR1, hits give low values 0.886
active: locus YDR137W, strain rgp1, hits give low values 0.807
